Assay outcomes deposited in PubChem by Broad Institute.
A selection follows.
aSyn 5UTR act – Activators working through SNCA 5'UTR binding (MLPCN); 300,000 tested, 7.1% active; alpha-synuclein 5'UTR reporter, activators screen; activity score, % (tested at 7.5 µM), hits read low; in the data active means activity score below about -60%
* hit, by the source's call.

SMILES	aSyn 5UTR act
Oc1cccc(-c2nc3ccc4ccccc4c3c3c2CCC3)c1	-137*
O=C(Nc1cnc2ccccn2c1=O)c1ccc(Cl)cc1	-139*
Cc1ccc(C(=O)c2cc([N+](=O)[O-])ccc2N2CCOCC2)cc1	92
COc1ccc(C(=O)COc2ccccc2C#N)cc1	-127*
CN1CCN(CC(=O)Nc2nc(-c3c[nH]c4ccccc34)cs2)CC1	-62*
Cn1nc(OC(=O)Nc2ccccc2)cc1C(F)(F)F	-123*
Cc1c(C(=S)Nc2ccccc2)cnn1-c1ccccc1	-108*
CCC(c1nnnn1CCc1ccccc1)N(Cc1ccco1)Cc1cc2c(C)ccc(C)c2[nH]c1=O (stereo not drawn)	44
CC(C#Cc1ccc2c(c1)COc1c3ccccc3nn1-2)OC(C)(C)C (stereo not drawn)	-114*
CCN1CCN(/C=N/c2nc(C)cs2)CC1	-83*
NC(=O)c1ccccc1NC(=O)c1ccc2c(c1)OCO2	-152*
CCCC(=NCCc1c(C)[nH]c2ccccc12)C1=C(O)CC(c2ccccc2)CC1=O (stereo not drawn)	86
CCOc1ccc(/C=C(/NC(=O)c2ccc(Cl)cc2)C(=O)O)cc1OCC	-86*
CCCCOc1ccc(C(=O)N2CCCC2)cc1	-63*
O=C(Nc1ccc(F)cc1)c1nc(S(=O)(=O)Cc2ccccc2)ncc1Cl	67
O=c1[nH]cnc2scc(-c3ccc(-c4ccccc4)cc3)c12	-88*
Cc1cc(NC(=S)NC(=O)CC(C)C)ccc1Br	-155*
CCSc1nnc(-c2ccc(Cl)cc2Cl)o1	-260*
CCCn1c(-c2cccc([N+](=O)[O-])c2)nc2c1c(=O)[nH]c(=O)n2Cc1ccccc1	54
Cc1ccc2cc3c(N)c4c(C)ccc(C)c4nc3nc2c1	-77*
COc1cc(Br)cc(/C=N/NC(=O)Cc2ccc(C(F)(F)F)cc2[N+](=O)[O-])c1O	68
O=C(CC(Nc1ccc(F)cc1)C(=O)O)c1ccccc1 (stereo not drawn)	-171*
O=C(Nc1ccc(F)cc1)Nc1csc2ccccc12	-87*
CCCOc1ccc(-c2cc(C(=O)NCC3CCCO3)c3ccccc3n2)cc1 (stereo not drawn)	-73*
C(=C\c1nccc2c1[nH]c1ccccc12)/c1ccccc1	-84*
SMILES	aSyn 5UTR act
COc1ccc(C(=O)NC(=O)Nc2ncccc2C)cc1	-139*
Oc1ccccc1-c1nnc(COc2ccc(Cl)cc2Cl)o1	-170*
Cc1ccc(/C=N/NC(=O)c2ccoc2C)o1	-137*
O=C(Nc1cccnc1Cl)c1cc(-c2ccco2)on1	-80*
O=C1c2cc(F)ccc2-n2c1nc1ccccc1c2=O	66
CCN(CC)C(=O)CCCSc1nnc(Nc2ccccc2F)s1	-75*
Oc1ccc(/C=N/Nc2nccnc2Cl)c(O)c1	88
Cc1oc(-c2ccc(Cl)cc2)nc1CS(=O)CC(=O)NCCCN1CCCC(C)C1 (stereo not drawn)	-91*
COc1ccc(-c2cc(-c3ccc(OC)c(OC)c3)n[nH]2)c(O)c1	-163*
NC(=O)c1ccccc1NC(=O)/C=C/c1c(Cl)cccc1Cl	-189*
CCOC(=O)Cc1c(C)nc2c(-c3ccccc3)cnn2c1C	-70*
COCOc1ccc(-c2cc(=O)c3c(O)cc(OCOC)cc3o2)cc1	-127*
O=C(Nc1ccccn1)c1ccc(S(=O)(=O)N2CCCCC2)cc1	-121*
Cc1ccc(NC(=O)Nc2ccc3c(c2)CCC3)cc1	-124*
CCn1cc(C(=O)O)c(=O)c2cnc(N3CCN(C(=S)Nc4ccccc4Cl)CC3)nc21	-112*
CC1CCN(C(=O)C2CC(c3ccc(F)cc3)=NO2)CC1 (stereo not drawn)	-88*
Clc1cccc(CSc2ccc(-c3ccco3)nn2)c1	-84*
NC(=O)c1cc(Br)cc(C2CCCCC2)c1O	87
Oc1[nH]c2ccccc2c1C=Nc1ccc2c(c1)OCO2	-285*
COc1cccc(C(=O)Nc2nc(C)cs2)c1	-142*
O=[N+]([O-])c1cc(-c2cnc3ccccc3n2)ccc1Cl	-93*
Cc1cc(C(=O)N/N=C/c2cc(Br)ccc2OC(=O)c2ccccc2Cl)n[nH]1	58
CCSc1nnc(-c2c[nH]c3ccccc23)o1	-104*
CC1CCc2nc(NC(=O)Nc3ccc4c(c3)OCO4)sc2C1 (stereo not drawn)	-123*
COc1ccc(NC(=S)N/C(=N/S(=O)(=O)c2ccc(C)cc2)c2ccccc2)cc1	-146*
SMILES	aSyn 5UTR act
NC(=O)C1CC(=O)N(c2ccc(OCc3ccc(F)cc3)cc2)C1 (stereo not drawn)	-113*
CCc1nc(-c2ccc(-c3ccc(OC)cc3)nc2OC)no1	-132*
O=C(Nc1nccs1)c1ccc(N2C(=O)[C@@H]3[C@H](C2=O)[C@H]2C=C[C@@H]3C2)cc1	-147*
O=c1n(Cc2ccccc2Cl)nc2n1-c1ccccc1SC2	-87*
CC(=O)c1c(C)[nH]c(C(=O)Nc2ccccn2)c1C	-80*
Fc1ccc2c(Cl)c(-c3nnc(-c4cccs4)o3)sc2c1	-178*
O=C(/C=C/c1cc2ccccc2o1)c1ccccc1O	-161*
Cc1ccc(C)c(NC(=O)CSc2nccn2Cc2ccco2)c1	-78*
O=C(NNC(=O)c1cnccn1)c1ccc(Cl)c(Cl)c1	51
COc1ccc(/C=C/C(=O)Nc2ccccc2C(F)(F)F)cc1	-141*
Cc1cc(-c2ccc(Br)cc2)n[nH]1	-120*
Cc1nc2nc(-c3ccccc3)nn2c(C)c1C	-105*
O=C(Nc1ccccc1)Nc1scc2c1c(=O)oc1ccccc12	-123*
O=C(Nc1ncc([N+](=O)[O-])s1)c1cccs1	-106*
O=C(N/N=C/c1cccs1)c1ccc2c(c1)OCO2	-65*
O=C(/C=C/c1ccccc1)NC(=S)Nc1ccc(N2CCOCC2)cc1	-79*
CCOC(=O)C1CCN(c2nnc(N3CCCC3=O)s2)CC1	-66*
COCCn1c(C)cc(C(=O)COC(=O)c2cccc(O)c2)c1C	67
CCOC(=O)c1sc(NC(=O)c2ccccc2)cc1C	-181*
Oc1c(C2=NCCNC(C(F)(F)F)=C2)ccc2ccccc12	-193*
c1ccc(Nc2nc3ccccc3o2)cc1	-189*
Cc1cc(NC(=O)Nc2ccccc2Cl)no1	-74*
Cn1cc(/C=C(\C#N)C(=O)Nc2ccccc2O)c2ccccc21	-118*
CCCCc1ccc(NC(=O)Nc2cnccn2)cc1	-98*
Cc1ccnc(NC(=S)NC(=O)/C=C/c2ccccc2)c1	-68*
SMILES	aSyn 5UTR act
N/C(=N\OC(=O)c1ccc2c(c1)OCO2)c1cccnc1	-139*
O=C(c1cc(COc2ccc(F)cc2F)on1)N1C[C@H]2CC[C@H]1C2	-99*
CCCCCC(=O)Nc1ccc(N2CCN(CC)CC2)c(Cl)c1	-152*
O=C(c1cnn(-c2ccccc2)c1)c1ccccc1O	-106*
NC(=O)COc1ccc2cc(-c3ccccc3)c(=O)oc2c1	-87*
O=C(Nc1ccc(CN2CCOCC2)cc1)c1ccc(Cl)cc1	-207*
Cc1ccccc1-c1nnc(-c2ccc(Br)cc2)o1	-175*
Oc1ccc(CN2CCc3ccccc3C2)c2cccnc12	103
CCN(CC)CCCNc1oc(/C=C/c2ccccc2)nc1C#N	-64*
O=C1NC(c2cccs2)Nc2sc3c(c21)CCCC3 (stereo not drawn)	-131*
NCCCn1c(C(=O)c2cc(Cl)c(N)c(Cl)c2)c2ccc([N+](=O)[O-])cc2[n+]1[O-]	100
CC(=O)NC(=C(Cl)Cl)S(=O)(=O)c1ccccc1	-137*
CCc1ccccc1NC(=O)c1ccc(-c2csc(C)n2)cc1	-143*
Cc1cc(C)nc(SCC(=O)OCC(=O)Nc2nc3ccccc3s2)n1	-70*
COc1ccc(C(=O)/C=C/c2ccccc2F)c(OC(=O)c2ccc([N+](=O)[O-])cc2)c1	-228*
CC(=O)c1c(C)[nH]c(C(=O)Nc2cc(C)cc(C)c2)c1C	-78*
Cc1ccc(C(=O)c2coc3ccc(O)c(Cl)c23)cc1	-163*
